Data published in PubChem BioAssay AID623888 (Vanderbilt Specialized Chemistry Center, 2012).

Target: Metabotropic glutamate receptor 3 (Rattus norvegicus) (UniProt P31422)
Assay: PubChem AID 623888
Details: HEK/GIRK rat mGlu3, thallium flux fluorescence, Schild, at 3 µM; % glutamate max: glutamate max response with compound, stronger effect = lower value; glutamate EC50 fold shift: stronger effect = higher value

Chain of Metabotropic glutamate receptor 3 (Rattus norvegicus) (P31422 whole entry, looked up): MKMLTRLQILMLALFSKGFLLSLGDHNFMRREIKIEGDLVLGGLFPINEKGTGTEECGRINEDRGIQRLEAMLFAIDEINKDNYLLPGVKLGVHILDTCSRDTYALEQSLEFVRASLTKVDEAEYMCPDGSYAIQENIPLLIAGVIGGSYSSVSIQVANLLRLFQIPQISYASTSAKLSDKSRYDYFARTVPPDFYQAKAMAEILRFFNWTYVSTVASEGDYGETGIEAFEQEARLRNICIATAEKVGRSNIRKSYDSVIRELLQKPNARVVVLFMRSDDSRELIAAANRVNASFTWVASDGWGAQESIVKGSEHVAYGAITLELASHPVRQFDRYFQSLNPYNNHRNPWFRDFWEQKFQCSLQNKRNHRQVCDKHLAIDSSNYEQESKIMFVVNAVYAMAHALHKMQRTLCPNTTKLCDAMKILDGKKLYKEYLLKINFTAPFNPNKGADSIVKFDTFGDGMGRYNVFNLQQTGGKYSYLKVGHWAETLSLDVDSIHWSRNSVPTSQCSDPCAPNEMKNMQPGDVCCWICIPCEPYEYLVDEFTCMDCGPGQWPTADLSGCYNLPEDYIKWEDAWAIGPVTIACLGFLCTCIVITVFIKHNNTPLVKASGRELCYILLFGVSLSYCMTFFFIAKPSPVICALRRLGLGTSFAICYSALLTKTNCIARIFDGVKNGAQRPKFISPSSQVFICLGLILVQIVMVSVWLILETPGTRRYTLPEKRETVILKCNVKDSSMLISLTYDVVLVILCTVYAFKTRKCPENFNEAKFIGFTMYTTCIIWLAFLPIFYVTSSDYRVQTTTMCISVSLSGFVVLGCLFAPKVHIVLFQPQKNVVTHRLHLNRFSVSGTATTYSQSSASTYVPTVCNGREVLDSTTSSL

In the case of `COc1ccc(C#Cc2ccc(C(=O)N3CCC[C@@H](CO)C3)cc2)cc1`, the % glutamate max is reported as 88.9% and the glutamate EC50 fold shift is reported as 1.48.
